Unmarked numbers belong to inactive results. Where a call stands in place of a potency, no number is given. The source made the active and inactive calls. Calls follow the shape of the dose curve; as a rule, active = well fitted curve in the direction sought with a large enough effect in the repeat runs; inconclusive = weak or mixed curves; inactive = flat fitted curve, though single readings scatter.

The first test is described as follows: qHTS assay to test for compound auto fluorescence at 535 nm (green) in HEK293 cells (AID 720680). The note with it: green autofluorescence 485/535 nm; series mostly up to 91.3 µM.
On to `CC(CCl)OC(C)CCl` (centres undefined), for which the molecule was called inactive.

Take `CCCCCCC/C=C/C=O`: the call was inactive.

Consider `Oc1ccc(Oc2ccccc2)cc1`, for which the call was inactive.

Consider `FC(F)(Cl)C(F)(Cl)Cl`, for which the result was inactive.

Consider `CCC(C)C1N=C(C)C(C)S1` (centres undefined), for which the outcome was inactive.

`O=C(Nc1ccccc1)c1cc([N+](=O)[O-])ccc1Cl`: the molecule was classed as inactive.

As for `O=C(Cl)c1ccc(F)c(Cl)c1`, the result was inactive.

With `CC(=O)CC/C=C(\C)CC/C=C(\C)CC/C=C(\C)CCC=C(C)C`, the molecule was called inactive.

For `CCOc1ccc2c(c1)C(C)CC(C)(C)N2` (centres undefined), the outcome was inactive.

Consider `CCCC1CCOC(C)S1` (centres undefined), for which the result was inactive.

On to `N#Cc1ccc(CC(=O)c2cccc(C(F)(F)F)c2)cc1`, for which the molecule was classed as inactive.

For `O=C(OCCCCCOC(=O)c1ccccc1)c1ccccc1`, the molecule was called inactive.

As for `Cc1c(Nc2ncccc2C(=O)O)cccc1C(F)(F)F`, the fluorescence, % of fluorescein is 0.0171% [at 18.6 µM].

Regarding `O=C(O)c1ccc2c(c1)nc(C(=O)NC1CCN(C3CC3)CC1)n2Cc1cc(-c2ccc(Cl)s2)on1`, the fluorescence, % of fluorescein is -0.0247% [at 18.6 µM].

In the case of `C[C@@H](O)[C@H]1C(=O)N2C(C(=O)O)=C(S[C@@H]3CN[C@H](CNS(N)(=O)=O)C3)[C@H](C)[C@H]12`, the molecule was classed as inactive.

`CCCCCCOC(=O)c1ccccc1`: the result was inactive.

As to `CCCCOC(=O)CC#N`, the molecule was classed as inactive.

On to `Nc1ccccc1Nc1ccccc1`, for which the molecule was called inactive.

`Cc1cc(SC2=C(O)C[C@@](CCc3ccc(N)cc3)(C(C)C)OC2=O)c(C(C)(C)C)cc1CO`: the molecule was classed as inactive.

`O=C(N[C@@H](Cc1ccccc1)[C@@H](O)C(=O)N1C[C@@H](O)[C@@H](O)C1)c1cc2cc(Cl)ccc2[nH]1`: the molecule was classed as inactive.

As for `COC=O`, the fluorescence, % of fluorescein is -0.112% [at 9.17 µM].

For the molecule `CCN(CCCCOC(=O)c1ccc(OC)c(OC)c1)C(C)Cc1ccc(OC)cc1` (centres undefined), the fluorescence, % of fluorescein is 0.0099% [at 18.6 µM].

Consider `COc1cc(CNC(=O)CCCC/C=C/C(C)C)ccc1O`, for which the outcome was inactive.

For `CC/C=C/CCO`, the molecule was called inactive.

Consider `C=CC(C)(O)CC/C=C(/C)CCC=C(C)C` (centres undefined), for which the result was inactive.

As for `Clc1ccccc1-c1nc(-c2ccncc2)no1`, the outcome was inactive.

Take `C(/C=C/C=C/Nc1ccccc1)=Nc1ccccc1`: the molecule was called inactive.

As to `O=C(O)c1ccccc1-n1cc(C(=O)O)c(=O)c2cc(Nc3c(F)cc(F)cc3Cl)c(Cl)cc21`, the molecule was called inactive.

Take `O=Cc1ccc([N+](=O)[O-])cc1`: the molecule was classed as inactive.

As to `CC(C)(Cc1c[nH]c2ccccc12)NCC(O)COc1ccccc1C#N` (centres undefined), the molecule was called inactive.

With `CCc1c(C)[nH]c2c1C(=O)C(CN1CCOCC1)CC2` (centres undefined), the fluorescence, % of fluorescein was 0.152% [at 18.6 µM].

For the molecule `CCOc1ccc(NC(C)=O)cc1N`, the outcome was inactive.

As for `COc1ccc(C(=O)c2ccc(C)cc2)c(O)c1`, the outcome was inactive.

For the molecule `C=C(C)C(=O)OCCCCCCCCCCOC(=O)C(=C)C`, the result was inactive.

For `CCCCCCCCCCCCCCCCC(=O)O`, the molecule was classed as inactive.

Regarding `CC(=O)c1cccnc1`, the call was inactive.

Consider `CCC[Si](OC)(OC)OC`, for which the outcome was inactive.

Another test is described as follows: qHTS assay to test for compound auto fluorescence at 460 nm (blue) in HEK293 cell free culture (AID 720681). The note with it: cell-free medium, autofluorescence 405/460 nm (blue); series mostly up to 91.3 µM. Summed up:
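Test compounds were pinned into cell-free culture medium (DMEM with 10% FBS) and fluorescence was read directly at Ex/Em 405/460 nm. Signals were expressed as fluorescence equivalents of triamterene, with DMSO vehicle as control.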
For `CC(CCl)OC(C)CCl` (centres undefined), the Potency entry is “inactive”.

Regarding `CCCCCCC/C=C/C=O`, the Potency entry is “inactive”.

`Oc1ccc(Oc2ccccc2)cc1`: the Potency result was “inactive”.

Turning to `FC(F)(Cl)C(F)(Cl)Cl`, the Potency entry was “inactive”.

In the case of `CCC(C)C1N=C(C)C(C)S1` (centres undefined), the Potency entry is “inactive”.

Consider `O=C(Nc1ccccc1)c1cc([N+](=O)[O-])ccc1Cl`, for which the Potency entry is “inactive”.

In the case of `O=C(Cl)c1ccc(F)c(Cl)c1`, the Potency result was “inactive”.

On to `CC(=O)CC/C=C(\C)CC/C=C(\C)CC/C=C(\C)CCC=C(C)C`, for which the Potency result is “inactive”.

`CCOc1ccc2c(c1)C(C)CC(C)(C)N2` (centres undefined): the Potency result is “inactive”.

For `CCCC1CCOC(C)S1` (centres undefined), the Potency entry was “inactive”.

Turning to `N#Cc1ccc(CC(=O)c2cccc(C(F)(F)F)c2)cc1`, the Potency entry was “inactive”.

As for `O=C(OCCCCCOC(=O)c1ccccc1)c1ccccc1`, the Potency entry was “inactive”.

On to `Cc1c(Nc2ncccc2C(=O)O)cccc1C(F)(F)F`, for which the fluorescence, % of fluorescent control is -0.115% [at 18.6 µM].

Regarding `O=C(O)c1ccc2c(c1)nc(C(=O)NC1CCN(C3CC3)CC1)n2Cc1cc(-c2ccc(Cl)s2)on1`, the fluorescence, % of fluorescent control is 0.0923% [at 18.6 µM].

As to `C[C@@H](O)[C@H]1C(=O)N2C(C(=O)O)=C(S[C@@H]3CN[C@H](CNS(N)(=O)=O)C3)[C@H](C)[C@H]12`, the Potency entry was “inactive”.

For `CCCCCCOC(=O)c1ccccc1`, the Potency result is “inactive”.

For `CCCCOC(=O)CC#N`, the Potency entry is “inactive”.

On to `Nc1ccccc1Nc1ccccc1`, for which the Potency result was “inactive”.

Take `Cc1cc(SC2=C(O)C[C@@](CCc3ccc(N)cc3)(C(C)C)OC2=O)c(C(C)(C)C)cc1CO`: the Potency result is “inactive”.

Consider `O=C(N[C@@H](Cc1ccccc1)[C@@H](O)C(=O)N1C[C@@H](O)[C@@H](O)C1)c1cc2cc(Cl)ccc2[nH]1`, for which the Potency result was “inactive”.

Take `COC=O`: the fluorescence, % of fluorescent control is -0.168% [at 9.17 µM].

As to `CCN(CCCCOC(=O)c1ccc(OC)c(OC)c1)C(C)Cc1ccc(OC)cc1` (centres undefined), the fluorescence, % of fluorescent control was 0.0098% [at 18.6 µM].

For `COc1cc(CNC(=O)CCCC/C=C/C(C)C)ccc1O`, the Potency entry was “inactive”.

For the molecule `CC/C=C/CCO`, the Potency result was “inactive”.

Take `C=CC(C)(O)CC/C=C(/C)CCC=C(C)C` (centres undefined): the Potency result was “inactive”.

For the molecule `Clc1ccccc1-c1nc(-c2ccncc2)no1`, the Potency entry is “inactive”.

Turning to `C(/C=C/C=C/Nc1ccccc1)=Nc1ccccc1`, the Potency result is “inactive”.

Take `O=C(O)c1ccccc1-n1cc(C(=O)O)c(=O)c2cc(Nc3c(F)cc(F)cc3Cl)c(Cl)cc21`: the Potency result was “inactive”.

Turning to `O=Cc1ccc([N+](=O)[O-])cc1`, the Potency result was “inactive”.

Take `CC(C)(Cc1c[nH]c2ccccc12)NCC(O)COc1ccccc1C#N` (centres undefined): the Potency entry is “inactive”.

As for `CCc1c(C)[nH]c2c1C(=O)C(CN1CCOCC1)CC2` (centres undefined), the fluorescence, % of fluorescent control was 0.0226% [at 18.6 µM].

Turning to `CCOc1ccc(NC(C)=O)cc1N`, the Potency result was “inactive”.

Turning to `COc1ccc(C(=O)c2ccc(C)cc2)c(O)c1`, the Potency result was “inactive”.

Consider `C=C(C)C(=O)OCCCCCCCCCCOC(=O)C(=C)C`, for which the Potency result was “inactive”.

With `CCCCCCCCCCCCCCCCC(=O)O`, the Potency entry is “inactive”.

In the case of `CC(=O)c1cccnc1`, the Potency result was “inactive”.

With `CCC[Si](OC)(OC)OC`, the Potency result was “inactive”.

The record behind these values is PubChem BioAssay (Tox21).
